Data taken from the supplement of paper PMC4237247.
Structures can show the parent of a compound that is named as a salt.

Each compound was assayed on HeLa (assay: percent cells in G1 phase; higher = more G1 arrest). Details: 10 µM; 20 h.
Procedure: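 HTS of 79,827 drug-like compounds at 10 uM. HeLa cells in 384-well plates were treated for 20 h, fixed, stained with Vybrant DyeCycle Green and scanned on an Acumen eX3 cytometer to give per-well cell cycle profiles (% cells in each phase). The plate Z' was 0.51. Only hits are listed: G1 hits >4 SD and S hits >5 SD from the mean.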

| SMILES | percent cells in G1 phase |
| --- | --- |
| CC(=O)C1=C(O)C(=O)N(CC(=O)O)C1c1ccccc1F (configuration not stated) (hit class: S-phase inhibitor) | 61.1% |
| Nc1ccn([C@H]2CC[C@@H](CO)O2)c(=O)n1 [Zalcitabine] (hit class: S-phase inhibitor) | 45.1% |
| CCN(CC)Cc1c(O)ccc2c(=O)c(-c3ccccc3)coc12 (hit class: S-phase inhibitor) | 55.9% |
| Cc1ccc(-c2cc(-c3ccccc3Cl)[nH]n2)c(O)c1 (hit class: G1-phase inhibitor) | 69.2% |
| O=C(COc1ccc(Cl)cc1)NC(Cc1c[nH]c2ccccc12)C(=O)O (configuration not stated) (hit class: G1-phase inhibitor) | 69% |
| O=C1c2c(O)ccc(O)c2C(=O)c2c(NCCNCCO)ccc(NCCNCCO)c21 [Mitoxantrone dihydrochloride] (hit class: G1-phase inhibitor) | 70% |
| COc1[nH]c2ccccc2c1C=NO (hit class: S-phase inhibitor) | 59.4% |
| Cn1c(SCc2ccccc2)nc2ccccc2c1=O (hit class: S-phase inhibitor) | 60% |
| c1ccc2c(c1)Nc1nc3ccccc3nc1O2 (hit class: G1-phase inhibitor) | 70.5% |
| COc1ccc(C(=O)c2coc3ccc(OC)cc3c2=O)cc1 (hit class: G1-phase inhibitor) | 70.5% |
| CC[C@@H](C(=O)[C@@H](C)[C@@H](O)[C@H](C)CCc1ccc(C)c(O)c1C(=O)O)[C@H]1O[C@](CC)([C@H]2CC[C@](O)(CC)[C@H](C)O2)C[C@@H]1C [Lasalocid sodium salt] (hit class: G1-phase inhibitor) | 73.9% |
| C[C@@H]1CCC[C@H](C)N1NC(=O)c1ccc(Cl)c(S(N)(=O)=O)c1 [Clopamide] (hit class: G1-phase inhibitor) | 70.5% |
| COc1ccc(CSc2nncn2N)cc1 (hit class: S-phase inhibitor) | 61.4% |
| C[C@@H]1C[C@H]2[C@@H]3C[C@H](F)C4=CC(=O)C=C[C@]4(C)[C@@]3(Cl)[C@@H](O)C[C@]2(C)[C@H]1C(=O)COC(=O)C(C)(C)C [Clocortolone pivalate] (hit class: S-phase inhibitor) | 43.2% |
| Cc1cc(N2CCCCC2)c(F)cc1[N+](=O)[O-] (hit class: S-phase inhibitor) | 44.7% |
| Cc1cc([N+](=O)[O-])ccc1NCc1ccc(F)c(F)c1 (hit class: G1-phase inhibitor) | 69.8% |
| COc1c(C)c2c(c(O)c1C/C=C(\C)CCC(=O)O)C(=O)OC2 [Mycophenolic acid] (hit class: S-phase inhibitor) | 39% |
